High-throughput results as filed in PubChem BioAssay.
TLR4-MyD88 BLA: blocks binding of human TLR4 to MyD88. inhibition, % at 8.4 µM. AID 861. 200,000 tested, 0.18% active. O00206+Q99836. HeLa CL3-4 TLR4/MyD88 BLA complementation, FRET ratio; in the data active = inhibition above about 25%
NOD2 RIPK2 PPI: NOD2-RIPK2 protein interaction inhibition; O43353; AID 624267; inhibition, % at 4.98 µM; CHO BLA complementation NOD2-RIPK2, CCF4 ratio; 360,000 tested, 0.38% active; in the data active = inhibition above about 21%
Rtt109 Vps75: blocks Candida albicans Rtt109/Vps75 acetyltransferase activity; inhibition, % at 34.9 µM; Q5AAJ8; 330,000 tested, 0.16% active; purified Rtt109/Vps75, ThioGlo CoA-SH fluorescence, 4 h;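 active = inhibition of at least 50% in every replicate; inconclusive = best replicate reaches 50% inhibition but some replicates fall short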
Target sequence (Q5AAJ8 whole entry, looked up): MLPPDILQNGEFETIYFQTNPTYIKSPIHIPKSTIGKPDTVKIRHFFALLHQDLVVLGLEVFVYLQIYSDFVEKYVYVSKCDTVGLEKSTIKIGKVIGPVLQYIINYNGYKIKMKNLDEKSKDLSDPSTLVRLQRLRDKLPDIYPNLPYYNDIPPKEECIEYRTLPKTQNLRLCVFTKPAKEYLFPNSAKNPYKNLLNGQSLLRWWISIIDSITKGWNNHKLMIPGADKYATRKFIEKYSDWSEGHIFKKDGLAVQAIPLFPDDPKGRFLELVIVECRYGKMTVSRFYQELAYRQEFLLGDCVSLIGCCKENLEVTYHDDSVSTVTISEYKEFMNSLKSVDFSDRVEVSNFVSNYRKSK
HTR2A ag: agonists of mouse serotonin 5-HT2A receptor (HTR2A); activation, % at 7.6 µM; P35363; CHO-K1 mHTR2A beta-arrestin complementation, luminescence; percent of 30 µM serotonin response; 360,000 tested, 0.66% active;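 active = activation above a run cutoff, the mean activation of all tested compounds plus 3 SD, cut at about 14% in these data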
LANA-H2B inh: blocks KSHV LANA binding to histone H2A/H2B; 320,000 tested, 0.6% active; cell-free LANA-H2A/H2B peptide, fluorescence polarization; inhibition, % (test concentration not listed); in the data active = inhibition mostly above about 10%, no sharp cut-off; inactive = mostly below about 6.7%
TLR9-MyD88 block: TLR9-MyD88 interaction inhibition | Q9NR96+Q99836 | CHO BLA complementation TLR9-MyD88, CCF4 FRET ratio | inhibition, % at 4.98 µM | 340,000 tested, 0.21% active | AID 504734;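 active = inhibition above the mean over all tested compounds plus 3 SD, cut at about 21% in these data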
Hits are given with their value; i = inactive; ? = inconclusive; nt = not tested or not shown; + = active, no number. Most compounds without a hit are left out; they make up all but 1.8% or so of the library.

SMILES	TLR4-MyD88 BLA	NOD2 RIPK2 PPI	Rtt109 Vps75	HTR2A ag	LANA-H2B inh	TLR9-MyD88 block
Cc1cccc(C)c1-n1nnnc1C(c1ccnc2ccccc12)N(C)Cc1ccc(Cl)c(Cl)c1 (stereo unspecified)	nt	i	nt	i	nt	nt
CCOc1ccccc1OCCCC(=O)Nc1ccc(Cl)c(S(=O)(=O)N2CCOCC2)c1	nt	i	i	i	30	i
COc1ccc(C(=O)Nc2ccc(NC(=O)c3cc(OC)c(OC)c(OC)c3)cn2)cc1	nt	i	i	i	i	i
CC[C@]12c3[nH]c4ccccc4c3CCN1C(=O)C(CC(=O)NC/C=C(\C)CCC=C(C)C)C[C@@H]2C(=O)N1CCN(C(=O)c2ccco2)CC1 (stereo partly specified)	nt	i	i	i	+	i
O=C(COC(=O)C1CC2CCCC(C1)C2=O)NNC(=O)c1ccccc1F (stereo unspecified)	nt	i	i	i	34	i
CCCCC(=O)OCC(=O)N1N=C(c2c[nH]c3ccccc23)C(O)C1c1ccc(OC)cc1 (stereo unspecified)	nt	i	nt	i	i	i
O=C(Cn1c2ccccc2c(=O)c2ccccc21)N/N=C/c1cc([N+](=O)[O-])ccc1N1CCCCCC1	i	i	i	i	i	i
Cn1cccc1/C=C1\SC(=S)N(NC(=O)c2ccccc2O)C1=O	nt	i	i	i	i	i
Nc1c(C(=O)OCC2CCCO2)c2nc3ccccc3nc2n1C1CCCC1 (stereo unspecified)	i	i	i	i	i	i
COc1ccc(/C(N)=N/OC(=O)N2CCOCC2)cc1	i	i	i	i	14	i
CCCCCCCC(=O)OCC(O)CO (stereo unspecified)	i	i	i	i	i	i
Cc1ccc(Cc2c(-c3ccc(F)cc3)nc3cc(C)ccn23)cc1	nt	i	nt	i	nt	i
COC(=O)C1CCN(c2ccc([N+](=O)[O-])cc2)CC1	i	i	i	i	i	i
CN(CC(=O)Nc1ccc(Cl)cc1)C1=NS(=O)(=O)c2ccccc21	nt	i	i	i	27	i
COc1cccc(NC(=O)CN(C)CC(=O)NCC(=O)Nc2ccc(F)cc2)c1	nt	i	i	i	i	i
C=CCn1c(=S)[nH]c2ccccc2c1=O	i	i	i	i	16	i
O=C(CSc1nnc(Cc2cccs2)n1C1CCCCC1)N1CCN(C(=O)c2ccco2)CC1	i	i	50.8	i	i	i
CC(C(=O)Nc1ccccc1F)N1C(=O)c2ccccc2C1=O (stereo unspecified)	i	i	i	i	i	i
O=C(NCCCCCCCN1CCCCCCC1)C(C1CCCCC1)C1CCCCC1	nt	i	i	i	nt	i
O=C(CN1C(=O)NC2(CCCC2)C1=O)OCc1ccccc1F	nt	i	i	i	i	i
CC(=O)Nc1ccc(N2C(=O)CSC2c2cccc(Br)c2)cc1 (stereo unspecified)	nt	i	nt	i	i	i
Clc1c(Cl)c(Cl)c2n[nH]nc2c1Cl	nt	i	i	18	i	i
COc1ccc(N2CCN(C(=O)CSc3nc4nc(C)cc(C)n4n3)CC2)cc1	nt	i	i	i	37	i
O=c1[nH]c2ccccc2c(O)c1O	i	i	175.7	i	i	i
COc1cccc(-c2cnc(C(O)c3cccc(F)c3)[nH]2)c1 (stereo unspecified)	nt	i	nt	i	nt	nt
SMILES	TLR4-MyD88 BLA	NOD2 RIPK2 PPI	Rtt109 Vps75	HTR2A ag	LANA-H2B inh	TLR9-MyD88 block
CCn1c(NC(=O)C(C)C)c2ccccc2nc1=O	i	i	i	i	11.3	i
Cc1ccc(NC(=O)CS(=O)(=O)c2cn(CC(=O)N3CCOCC3)c3ccccc23)cc1	i	i	i	i	18.4	i
Cc1cc(NC(=O)CCC(=O)N(CC(=O)NC2CCCC2)c2ccccc2)no1	i	i	i	i	22	i
CCn1ccnc1CN(C)Cc1cn(-c2cc(C)ccc2C)nc1-c1ccccc1	i	i	i	i	20	i
OC(c1cc(C(F)(F)F)nc2c(Cl)cc(Cl)cc12)C1CCCCN1 (stereo unspecified)	nt	i	i	i	i	i
Cc1ccsc1/C=C(\C(=O)c1ccc(OC(C)C)cc1)c1nc2ccccc2o1	i	i	i	i	11	i
O=C(C[n+]1ccc2ccccc2c1)c1ccc2ccc3ccccc3c2c1	nt	i	nt	i	nt	nt
O=C(O)C1CCc2sc3[nH]c(=S)n(-c4ccccc4)c(=O)c3c21 (stereo unspecified)	nt	i	105	i	i	i
CC(=O)c1sc(NC(=O)CN2C(=O)NC3(CCCC3)C2=O)nc1-c1ccccc1	nt	i	i	i	18	i
Cc1occc1C(=O)N1CCCC(CCC(=O)NCc2ccc(F)c(F)c2)C1 (stereo unspecified)	i	i	i	i	i	i
